Assay results reported in PubChem BioAssay AID1159580 (chemical genetic matrix, 2015).
In all, about 5,500 compounds went through this assay and about 2,000 (36%) were called active. Not shown: some 18% with an inconclusive outcome. No stated cut-off is given here; in the data, active means normalized growth mostly below about 0.91 (no sharp cut-off); inconclusive means no clear call, values can overlap the other calls; inactive means mostly above about 0.92. Some of the results follow.

Assay: chemical genetic growth profiling, strain panel (AID 1159580);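 further: tested at 20 µM; growth read once vehicle control cultures reached saturation at 30 °C; 1 = growth at the plate median or of vehicle wells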
Conditions: growth OD

Measured: normalized growth

COc1ccc2c(c1)O[C@H]1c3ccc(OC)cc3OC[C@@H]21
inactive: S. cerevisiae deletion strains, locus YJR075W, strain HOC1, stronger effect = lower value 0.969 | S. cerevisiae deletion strains, locus YKL068W, stronger effect = lower value 0.99 | S. cerevisiae deletion strains, locus YKL085W, strain MDH1 (second series), stronger effect = lower value 0.98 | S. cerevisiae deletion strains, locus YKL085W, strain MDH1, stronger effect = lower value 0.98 | S. cerevisiae deletion strains, locus YKL160W, strain elf1, stronger effect = lower value 1.03 | S. cerevisiae deletion strains, locus YKL190W, strain CNB1, stronger effect = lower value 1.01 | S. cerevisiae deletion strains, locus YKR001C, strain vps1, stronger effect = lower value 0.936 | S. cerevisiae deletion strains, locus YKR026C, strain gcn3, stronger effect = lower value 1.02 | S. cerevisiae deletion strains, locus YKR091W, strain srl3, stronger effect = lower value 1.03 | S. cerevisiae deletion strains, locus YLL001W, strain dnm1, stronger effect = lower value 1.02 | S. cerevisiae deletion strains, locus YLL026W, stronger effect = lower value 1.03 | S. cerevisiae deletion strains, locus YLL041C, strain sdh2, stronger effect = lower value 1.03 | S. cerevisiae deletion strains, locus YLR027C, strain aat2, stronger effect = lower value 1.01 | S. cerevisiae deletion strains, locus YLR039C, strain RIC1, stronger effect = lower value 0.767 | S. cerevisiae deletion strains, locus YLR058C, strain SHM2, stronger effect = lower value 0.957 | S. cerevisiae deletion strains, locus YLR102C, strain apc9, stronger effect = lower value 0.949 | S. cerevisiae deletion strains, locus YLR113W, strain HOG1, stronger effect = lower value 1.02 | S. cerevisiae deletion strains, locus YLR221C, strain rsa3, stronger effect = lower value 1.02 | S. cerevisiae deletion strains, locus YLR258W, strain gsy2, stronger effect = lower value 1.03 | S. cerevisiae deletion strains, locus YLR262C, strain YPT6 (second series), stronger effect = lower value 1 | S. cerevisiae deletion strains, locus YLR262C, strain YPT6, stronger effect = lower value 0.744 | S. cerevisiae deletion strains, locus YLR268W, strain sec22, stronger effect = lower value 0.9 | S. cerevisiae deletion strains, locus YLR320W, strain mms22, stronger effect = lower value 1.02 | S. cerevisiae deletion strains, locus YLR330W, strain CHS5, stronger effect = lower value 0.975 | S. cerevisiae deletion strains, locus YLR342W, strain FKS1, stronger effect = lower value 1.02 | S. cerevisiae deletion strains, locus YLR357W, strain rsc2, stronger effect = lower value 0.99 | S. cerevisiae deletion strains, locus YLR370C, strain arc18, stronger effect = lower value 1.03 | S. cerevisiae deletion strains, locus YLR371W, strain rom2, stronger effect = lower value 0.972 | S. cerevisiae deletion strains, locus YLR384C, strain iki3, stronger effect = lower value 1.03 | S. cerevisiae deletion strains, locus YML016C, strain PPZ1, stronger effect = lower value 0.985 | S. cerevisiae deletion strains, locus YML120C, strain ndi1, stronger effect = lower value 1.02 | S. cerevisiae deletion strains, locus YML124C, strain tub3, stronger effect = lower value 0.95 | S. cerevisiae deletion strains, locus YMR058W, strain fet3, stronger effect = lower value 1.02 | S. cerevisiae deletion strains, locus YMR078C, strain ctf18, stronger effect = lower value 0.915 | S. cerevisiae deletion strains, locus YMR125W, strain sto1, stronger effect = lower value 1.02 | S. cerevisiae deletion strains, locus YMR129W, stronger effect = lower value 1.03 | S. cerevisiae deletion strains, locus YMR205C, strain PFK2, stronger effect = lower value 1.04 | S. cerevisiae deletion strains, locus YMR223W, strain ubp8, stronger effect = lower value 0.92 | S. cerevisiae deletion strains, locus YMR231W, strain pep5, stronger effect = lower value 1.03 | S. cerevisiae deletion strains, locus YMR307W, strain GAS1, stronger effect = lower value 0.927 | S. cerevisiae deletion strains, locus YNL067W, strain RPL9B, stronger effect = lower value 0.989 | S. cerevisiae deletion strains, locus YNL071W, strain lat1, stronger effect = lower value 1.01 | S. cerevisiae deletion strains, locus YNL153C, strain GIM3, stronger effect = lower value 0.953 | S. cerevisiae deletion strains, locus YNL183C, strain NPR1, stronger effect = lower value 0.946 | S. cerevisiae deletion strains, locus YNL209W, strain ssb2, stronger effect = lower value 1.01 | S. cerevisiae deletion strains, locus YNL233W, strain BNI4, stronger effect = lower value 0.953 | S. cerevisiae deletion strains, locus YNL248C, strain rpa49, stronger effect = lower value 1.02 | S. cerevisiae deletion strains, locus YNL250W, strain rad50, stronger effect = lower value 0.993 | S. cerevisiae deletion strains, locus YNL271C, strain bni1, stronger effect = lower value 0.944 | S. cerevisiae deletion strains, locus YNL322C, strain KRE1 (second series), stronger effect = lower value 1.04 | S. cerevisiae deletion strains, locus YNR049C, strain mso1, stronger effect = lower value 1.02 | S. cerevisiae deletion strains, locus YNR052C, strain pop2, stronger effect = lower value 0.963 | S. cerevisiae deletion strains, locus YOL012C, strain htz1 1.39 | S. cerevisiae deletion strains, locus YOR001W, strain rrp6, stronger effect = lower value 1.02 | S. cerevisiae deletion strains, locus YOR061W, strain CKA2, stronger effect = lower value 0.997 | S. cerevisiae deletion strains, locus YOR069W, strain VPS5, stronger effect = lower value 0.982 | S. cerevisiae deletion strains, locus YOR070C, strain gyp1, stronger effect = lower value 1.01 | S. cerevisiae deletion strains, locus YOR080W, strain dia2, stronger effect = lower value 1.02 | S. cerevisiae deletion strains, locus YOR083W, strain WHI5, stronger effect = lower value 1.03 | S. cerevisiae deletion strains, locus YOR106W, strain vam3, stronger effect = lower value 1.03 | S. cerevisiae deletion strains, locus YOR136W, strain idh2, stronger effect = lower value 0.953 | S. cerevisiae deletion strains, locus YOR144C, strain elg1, stronger effect = lower value 0.951 | S. cerevisiae deletion strains, locus YOR231W, strain MKK1, stronger effect = lower value 0.979 | S. cerevisiae deletion strains, locus YOR265W, strain rbl2, stronger effect = lower value 1.03 | S. cerevisiae deletion strains, locus YOR270C, strain vph1, stronger effect = lower value 1.01 | S. cerevisiae deletion strains, locus YOR290C, strain snf2, stronger effect = lower value 1.04 | S. cerevisiae deletion strains, locus YOR316C, strain cot1, stronger effect = lower value 0.962 | S. cerevisiae deletion strains, locus YPL051W, strain arl3, stronger effect = lower value 1.03 | S. cerevisiae deletion strains, locus YPL078C, strain atp4, stronger effect = lower value 1.04 | S. cerevisiae deletion strains, locus YPL106C, strain sse1, stronger effect = lower value 1.03 | S. cerevisiae deletion strains, locus YPL240C, strain hsp82, stronger effect = lower value 1.02 | S. cerevisiae deletion strains, locus YPL241C, strain CIN2, stronger effect = lower value 0.982 | S. cerevisiae deletion strains, locus YPL256C, strain CLN2, stronger effect = lower value 0.939 | S. cerevisiae deletion strains, locus YPR119W, strain clb2, stronger effect = lower value 0.939 | S. cerevisiae deletion strains, locus YPR141C, strain kar3, stronger effect = lower value 0.975 | S. cerevisiae strains, strain wild type, stronger effect = lower value 1.01
active: S. cerevisiae deletion strains, locus YKL009W, strain mrt4, stronger effect = lower value 0.837 | S. cerevisiae deletion strains, locus YLR418C, strain cdc73, stronger effect = lower value 0.691 | S. cerevisiae deletion strains, locus YML032C, strain rad52, stronger effect = lower value 0.873 | S. cerevisiae deletion strains, locus YNL298W, strain CLA4, stronger effect = lower value 0.908 | S. cerevisiae deletion strains, locus YNL307C, strain MCK1, stronger effect = lower value 0.475 | S. cerevisiae deletion strains, locus YOL147C, strain pex11, stronger effect = lower value 0.886 | S. cerevisiae deletion strains, locus YOR184W, strain ser1, stronger effect = lower value 0.685 | S. cerevisiae deletion strains, locus YPR163C, strain tif3, stronger effect = lower value 0.677 | S. cerevisiae deletion strains, locus YPR167C, strain met16, stronger effect = lower value 0.907 | S. cerevisiae deletion strains, strain wtn01, stronger effect = lower value 0.886
